The whole screen tested about 1,300 compounds, of which about 330 (25%) were called active. Not all results are given here. Entries with a potency or affinity are not part of this list. Unmarked numbers belong to inactive results. How the calls were made is not given here.
assay: MALME3 melanoma cell viability loss, dose response, orthogonal assay for MITF inhibitor project, CellTiter-Glo, cherry-picked (AID 493191); details: CellTiter-Glo luminescence, 24 h; series mostly up to 35 µM; activity change, negative = inhibition: at the top concentration

Row | SMILES | activity change, negative = inhibition
1 | COCCn1c(C)cc(C(=O)CSc2nnc(C)s2)c1C | -0.249%
2 | O=C(CCl)N1c2ccccc2CCc2ccccc21 | -49.2%
3 | COc1ccc(CCC(=O)N2CCc3ccccc32)cc1 | 8.39%
4 | CC(=O)c1sc(N/N=C\c2ccc(N(C)C)cc2)nc1C | 5.88%
5 | COc1cccc(C(=O)Nc2ccc3c(cc2=O)[C@@H](NC(C)=O)CCc2cc(OC)c(OC)c(OC)c2-3)c1 | -7.94%
6 | O=C1c2ccccc2C(=O)N1CCOc1ccccc1 | 4.44%
7 | O=C(/C=C/c1cccc([N+](=O)[O-])c1)n1cnc2ccccc21 | 7.11%
8 | Cc1nc2ccccn2c1C(=O)/C=C/c1cccc([N+](=O)[O-])c1 | -12.5%
9 | CCOC(=O)C(=Cc1ccc(-n2ccnc2)cc1)C(=O)OCC | -26.4%
10 | CC(=O)c1ccc(Sc2nnnn2-c2ccccc2)c([N+](=O)[O-])c1 | -9.01%
11 | Cc1ccc(-n2ncc3c(SCC(N)=O)ncnc32)cc1C | 6.21%
12 | CCOc1ccc2cc(C#N)c(SCC(=O)OC)nc2c1 | 7.87%
13 | Cc1cc(C)cc(NS(=O)(=O)c2ccc3c(c2)c(=O)n(C)c(=O)n3C)c1 | 2.38%
14 | N#Cc1cnn2cc(CCN3CCOCC3)c(-c3ccc(F)cc3)nc12 | 1.83%
15 | Cc1cc(Cl)ccc1OCCCC(=O)N1CCOCC1 | -4.77%
16 | O=C(CCCc1ccccc1)N1CCN(C2CCCCC2)CC1 | -3.56%
17 | O=C(Cn1nnc(-c2ccccc2Cl)n1)N1CCCCC1 | 8.11%
18 | Cc1ccc(C(=O)c2cccc(N)c2)cc1C | 0.35%
19 | CC(C)(C)c1ccc(C(=O)N2CCCCCC2=O)cc1 | 6.45%
20 | O=C(CSCc1c(F)cccc1F)Nc1ccccc1 | 2.1%
21 | CC(C)(C)OC(=O)N1CCN(C(=O)c2nc[nH]c2C(=O)N2CCN(c3ccccc3)CC2)CC1 | -26%
22 | Cc1ccsc1C(=O)OCC(=O)Nc1sccc1C(N)=O | -20.1%

Row | SMILES | activity change, negative = inhibition
23 | CCCCC(=O)N/C(N)=N/c1nc2ccccc2o1 | -0.61%
24 | Cc1c(Cl)c([N+](=O)[O-])nn1Cc1ccc(C(=O)N/N=C\c2cc(Cl)ccc2O)o1 | -5.4%
25 | O=C(N/N=C/c1ccccn1)c1cc([N+](=O)[O-])cc([N+](=O)[O-])c1 | -7.68%
26 | O=C(c1ccc([N+](=O)[O-])s1)N1CCN(c2ccccn2)CC1 | -34.3%
27 | O=C(O)c1cc2ccccc2c(N=Nc2cccnc2)c1O | -0.206%
28 | CN(C)S(=O)(=O)c1cccc(NC(=O)CSc2nc3c(cc2C#N)C(=O)CC(C)(C)C3)c1 | -8.7%
29 | O=C(c1nnsc1S(=O)(=O)c1ccc(Cl)cc1)N1CCOCC1 | -35.8%
30 | Nc1ccc(-c2nc3ccc(C(=O)O)cc3s2)cc1 | 0.971%
31 | OCC1CCCC(n2cnc3c(=S)nc[nH]c32)O1 (centres undefined) | -7.54%
32 | CCN1CCCC1CNC(=O)c1ccc2c(c1)NC(=O)/C(=C\c1ccc(OC)c(OC)c1)S2 (centres undefined) | -14.6%
33 | COc1cccc(/C=C2/Sc3ccc(C(=O)NCCN4CCCC4)cc3NC2=O)c1 | -19.7%
34 | Cc1cccc(/C=C2/Sc3ccc(C(=O)NCCN4CCCC4)cc3NC2=O)c1 | -24%
35 | CCCC1=Nc2cc(C(=O)NCCN3CCCC3)ccc2Sc2ccccc21 | -14.3%
36 | CCN1CCN(CCCNC(=O)c2ccc3c(Cl)c4c(nc3c2)CCCC4)CC1 | -24.1%
37 | CCNc1nc(N)c(C(=O)c2ccc(Cl)s2)s1 | -12.9%
38 | CSc1nc(N)n2nc(-c3ccc(Cl)cc3)cc2n1 | -9.67%
39 | CC(C)CC(=O)/C=C/n1c(=S)oc2ccccc21 | -49.6%
40 | CN(c1cccc(NC(=O)COc2ccc(Cl)cc2Cl)c1)S(C)(=O)=O | 0.563%
41 | O=C(CC(=O)c1ccccc1)Nc1ccccn1 | -16%
42 | CC(=O)Nc1ccc(S(=O)(=O)N2CCn3cccc3C2C)cc1 (centres undefined) | -14%
43 | CC(=O)Nc1cccc2c1Cc1ccccc1-2 | 8.57%
44 | c1ccc(-c2cn3nc4c(nc3n2)CCCC4)cc1 | -27.3%

Row | SMILES | activity change, negative = inhibition
45 | O=S1(=O)CCC(NC(=S)SCc2ccccc2Br)C1 (centres undefined) | -16%
46 | COc1cccc(-c2nnc3sc(-c4cccs4)nn23)c1 | 13.5%
47 | COCC(C)Nc1ncnc2c1cnn2-c1ccc(Cl)cc1 (centres undefined) | 10.2%
48 | Nc1ccccc1SC1CC(=O)N(c2ccc3c(c2)OCCO3)C1=O (centres undefined) | 4.99%
49 | Cc1ccc2nc(NC(=O)c3ccc(Br)o3)sc2c1 | -5.82%
50 | COC(=O)CSC1=C(C#N)C(=O)NC(c2ccccc2)S1 (centres undefined) | -22.9%
51 | CC(C)(C)c1ccc(OCCn2ccccc2=O)cc1 | -0.875%
52 | Cc1ccc(OCCNCc2ccccc2)c(C)c1 | 7.74%
53 | Cc1ccc2nc3cc([N+](=O)[O-])cc([N+](=O)[O-])c3cc2c1 | 2.33%
54 | NC(=O)c1cc([N+](=O)[O-])ccc1NCc1ccc(N)cc1 | 15.2%
55 | CC(=O)N/C(N)=N/c1nc2cc(C)ccc2o1 | -0.336%
56 | Cc1ccc(NC(=O)c2cnc3ccccc3n2)cc1C | -1.88%
57 | CCn1nccc1C(=O)Nc1ccc(C)c(C)c1 | -11.8%
58 | CC(C)=CCc1c(O)ccc2c1OC(c1ccc(O)c(O)c1)CC2=O (centres undefined) | 3.9%
59 | Cc1c(OCC(=O)NC2CC(C)(C)NC(C)(C)C2)ccc2c1oc(=O)c1ccccc12 | -54.9%
60 | COc1cc(SC)ccc1C(=O)NCCOc1ccccc1Cl | 2.19%
61 | CC1CCN(CC2C(=O)O[C@@H]3C[C@@]4(C)CCC[C@H](C)C4=C[C@H]23)CC(C)(C)C1 (some centres undefined) | -19%
62 | CCOc1ccccc1NC(=O)C(=O)N/N=C/c1cc(Br)ccc1O | -22.8%
63 | COc1ccc(C(=O)N/N=C/c2cc(Br)ccc2O)cc1OC | -22.8%
64 | COc1ccc(CCn2c(=S)[nH]c3cc(C(=O)NCc4ccco4)ccc3c2=O)cc1OC | -24.1%
